Compound activity as filed in PubChem.
An excerpt weighted towards active compounds, which were near 7.9% of everything screened.
HCMV inh = inhibitors of human cytomegalovirus | HFF cells, HCMV-luciferase reporter, 72 h; hits give low values | activity change, negative = inhibition, % at 57.5 µM | 410,000 tested, 4.5% active; in the data active = activity change below about -60%; inconclusive = no clear call, values can overlap the other calls; inactive = above about -39%
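Two compound doses tested in HFFs infected with HCMV-luciferase, MOI 1 PFU/cell, 72 h at 37C. Lysate luminescence read with OneGlo; data normalized against buffer-only and 10uM Salinomycin inhibitor controls.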
HCV inhibitor = inhibitors of hepatitis C virus infection | Huh7.5.1 HCVcc-Cre infection, luciferase reporter, 44 h | Potency, µM (titrated, usually from 41.8 µM), hits mostly inhibitors | 340,000 tested, 3.4% active; active = well fitted inhibition curve with a large enough effect; inconclusive = small, poorly fitted or top-dose-only effect, or another doubt; inactive = no such curve, though single readings can be large or run the other way
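Compounds are dispensed onto cells plated 4 h earlier at 1,000 per well, with HCVcc-Cre virus (about 0.5 moi) added next. Following 44 h of culture, luminescent signal is measured for 15 sec after 15 min with substrate at room temperature.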
LASV entry inh = Lassa virus entry inhibition | Lassa virus pseudotype entry inhibition, cell reporter | 300,000 tested, 1.2% active | Potency, µM (top dose mostly 37.9 µM), hits mostly inhibitors; calls by dose curve; tested in HEK293 cells; note: nearly all actives have a fitted effect of over 50% in size
Marburg entry inh = Marburg virus entry inhibition; Marburg virus pseudotyped entry inhibition, cell reporter; Potency, µM (titrated, usually from 37.8 µM), hits mostly inhibitors; 300,000 tested, 1.8% active; AID 540276; calls by dose curve; tested in HEK293 cells
FMDV inh = foot and mouth disease virus antiviral activity; AID 1159524; 410,000 tested, 1.2% active; Potency, µM (titrated, usually from 57.9 µM), actives largely listed as inhibitors; FMDV antiviral cell-based qHTS; calls by dose curve; tested in HEK293T cells; note: read-out not given here; nearly all actives have a fitted effect of over 45% in size
Of the large screens only hits and unclear results are named; the others gave an inactive call; ! = not active in a repeat.

COc1ccc(NC(=O)CC2CCCC2)cc1S(=O)(=O)N1CCCCC1	LASV entry inh 10µM
CCN(CC(=O)Nc1c(F)cccc1F)C(=O)c1ccc(N2CCCCC2)c([N+](=O)[O-])c1	LASV entry inh 7.1µM, Marburg entry inh inconclusive (no result: HCV inhibitor)
Oc1cccc2ccc(/C=C/c3cccs3)nc12	HCV inhibitor inconclusive, LASV entry inh inconclusive, Marburg entry inh inconclusive
O=C(C[C@H]1C(=O)N(c2ccc(Br)cc2)C[C@@H]1Cc1ccccc1)Nc1ccccc1	LASV entry inh 4.99µM (no result: HCV inhibitor, Marburg entry inh)
CC(=O)c1c(C)nc2ccccc2c1N	LASV entry inh inconclusive
COc1cc(/C=C(\C#N)c2nc3ccc(C)cc3[nH]2)ccc1OC(C)C	HCMV inh -68, LASV entry inh inconclusive, Marburg entry inh inconclusive (no result: HCV inhibitor)
O=C(NCc1cccnc1)/C(=C/c1ccc(-c2cccc(C(F)(F)F)c2)o1)NC(=O)c1ccccc1	LASV entry inh inconclusive, Marburg entry inh inconclusive
COc1cccc(N2CCN(C(=O)C3CCCN(S(=O)(=O)c4ccc(Br)s4)C3)CC2)c1 (stereo not drawn)	LASV entry inh inconclusive, Marburg entry inh inconclusive, FMDV inh 18µM (no result: HCV inhibitor)
Cc1noc(C)c1COc1cccc(C(=O)Nc2ccc(Br)cc2F)c1	HCV inhibitor 2.8µM, LASV entry inh inconclusive, Marburg entry inh inconclusive
CCOC(=O)Cc1csc(NC(=O)/C=C/c2ccc(Cl)cc2)n1	HCMV inh inconclusive, HCV inhibitor 11µM, FMDV inh inconclusive (no result: LASV entry inh, Marburg entry inh)
FC(F)(F)c1cc(-c2ccccc2)nc(N2CCOCC2)n1	HCMV inh inconclusive, HCV inhibitor 8.9µM
COc1cc(NC(=O)CCN2CCN(c3ccccc3)CC2)cc(OC)c1	none (no result: HCMV inh, HCV inhibitor, Marburg entry inh, FMDV inh)
CCOc1ccccc1NC(=O)Nc1cccc(C(C)=O)c1	HCV inhibitor 7.1µM
C=C(C#CCCO)CCN1C=C(C(=O)OCC)C(c2ccccc2)NC1=O (stereo not drawn)	LASV entry inh inconclusive (no result: HCMV inh, HCV inhibitor, FMDV inh)
O=S(=O)(c1ccc(Oc2ncnc3scc(-c4ccccc4)c23)cc1)N1CCOCC1	HCV inhibitor 10µM, LASV entry inh inconclusive, Marburg entry inh inconclusive
CCCN1C(=O)c2ccccc2NC1c1ccc(OC)cc1O (stereo not drawn)	HCMV inh -91, LASV entry inh 1.6µM, Marburg entry inh inconclusive, FMDV inh inconclusive
CCn1c(CN2CCC(C)CC2)nc2cc(NC(=O)COc3ccc([N+](=O)[O-])cc3)ccc21	none (no result: HCV inhibitor)
CCN(CC)S(=O)(=O)c1ccc(C)c(NCC(=O)Nc2ccc(C#N)c(Cl)c2)c1	HCMV inh inconclusive, HCV inhibitor 13µM, LASV entry inh inconclusive, Marburg entry inh inconclusive
CCOc1cc(CNCCc2c[nH]c3ccccc23)cc(Cl)c1OC	HCV inhibitor 10µM, Marburg entry inh inconclusive, FMDV inh inconclusive
Cc1cc(C)c2c(CN3CCN(Cc4ccccc4)CC3)cc(=O)oc2c1C	FMDV inh inconclusive (no result: LASV entry inh, Marburg entry inh)
CCOc1ccc(N(CC(=O)NCCc2ccc(C)cc2)S(=O)(=O)c2c(C)noc2C)cc1	HCMV inh -69 (no result: LASV entry inh, Marburg entry inh)
COc1ccc(NC(=O)C[C@H]2C(=O)N(CCc3ccccc3)C[C@@H]2Cc2ccccc2)cc1	LASV entry inh 15.8µM (no result: HCV inhibitor, Marburg entry inh)
CCCc1cc(=O)oc2cc3occ(C)c3cc12	HCV inhibitor 2.2µM
O=C(Nc1ccc(NC(=O)c2cccs2)c(Cl)c1)c1cccs1	HCMV inh inconclusive, HCV inhibitor 11µM
CCCCN1CC(COCc2ccccc2)Oc2cccc(OCCN3C(=O)[C@@H]4[C@H](C3=O)C3C=C[C@H]4C3)c2S1(=O)=O (stereo partly drawn)	HCV inhibitor 10µM (no result: LASV entry inh, Marburg entry inh)
O=C1O[C@@H](N2CCN(C/C=C\c3ccccc3)CC2)c2ccccc21	none (no result: HCMV inh, HCV inhibitor, LASV entry inh, FMDV inh)
O=C1N=C(N2CCOCC2)SC1=Cc1ccco1	none
CCOC(=O)Cc1nnc(Nc2ccc(C(=O)NC)cc2)c2ccccc12	HCMV inh inconclusive
Cc1ccnc(NC(=O)Nc2cccc(F)c2)c1	LASV entry inh 6.5µM, Marburg entry inh inconclusive
COc1cccc(CC2(CO)CCCN(Cc3cn(C)c4ccccc34)C2)c1 (stereo not drawn)	HCMV inh inconclusive, HCV inhibitor inconclusive (no result: LASV entry inh, Marburg entry inh)
CC1=C(c2ccc(C)c(C)c2)S(=O)(=O)N=C1N1CCC(C(=O)NCCc2ccc(Cl)cc2)CC1	Marburg entry inh 4µM (no result: HCV inhibitor, LASV entry inh)
CCC1(c2ccc(Cl)cc2)NC(=O)N(Cc2ccc(C(=O)OC)cc2)C1=O (stereo not drawn)	HCMV inh inconclusive, HCV inhibitor 10µM, LASV entry inh inconclusive, Marburg entry inh 8.91µM, FMDV inh inconclusive
Cc1sc2ncnc(NCC3COc4ccccc4O3)c2c1C (stereo not drawn)	HCMV inh -79, HCV inhibitor inconclusive, FMDV inh inconclusive
CCOC(=O)/C=C/[C@H](C)NC(=O)C(F)(F)F	none (no result: HCV inhibitor, LASV entry inh, Marburg entry inh, FMDV inh)
Cc1cc(N2CCOCC2)nc2ccc(NC(=S)NCCC(C)C)cc12	HCV inhibitor 10µM, LASV entry inh inconclusive
O=C(C1CCC(C(=O)N2CCCCC2)CC1)N1CCCCC1 (stereo not drawn)	HCMV inh -61, Marburg entry inh inconclusive
FC(F)(F)COc1nc(N2CCOCC2)nc(N(c2ccccc2)c2ccccc2)n1	HCMV inh -86, HCV inhibitor inconclusive, LASV entry inh inconclusive, Marburg entry inh 13µM, FMDV inh inconclusive
Cc1ccc([C@H]2C[C@H](O)[C@@H](n3cc(-c4ccc(F)cc4)nn3)CN2C(=O)C2CCCCC2)cc1	Marburg entry inh inconclusive (no result: HCV inhibitor, LASV entry inh)
CCOC(=O)c1c(C)[nH]c(C)c1C(=O)COC(=O)c1nc2nccc(C)n2n1	LASV entry inh inconclusive, Marburg entry inh inconclusive
COc1cccc(C(=O)Nc2ccc(Oc3cccc(C(F)(F)F)c3)nc2)c1	HCMV inh -74, HCV inhibitor 7.1µM, LASV entry inh inconclusive, Marburg entry inh 8.9µM
CC(CSc1nc2ccccc2s1)Cn1c(N2CCCC2)nc2c1c(=O)[nH]c(=O)n2C (stereo not drawn)	HCMV inh inconclusive, HCV inhibitor inconclusive, Marburg entry inh 8.9µM
C[C@H]1C(C(=O)N(C)C2CCCCC2)=Cc2c(n(-c3ccc(F)cc3)c(=O)n2CCCOc2ccccc2)C=C1c1ccccc1	none (no result: HCV inhibitor, LASV entry inh, Marburg entry inh, FMDV inh)
CCOC(=O)c1ccc(N2C(=O)c3n[nH]c(C)c3C2c2ccc(OC)cc2)cc1 (stereo not drawn)	none
Cc1ccc(C(C)C)c(OCC(=O)Nc2nc3c(s2)CCCC3)c1	HCMV inh -82, LASV entry inh 3.2µM, Marburg entry inh inconclusive (no result: HCV inhibitor)
COc1ccc(O[C@H]2C=C[C@@H](c3ccccc3)O[C@@H]2CO/N=C2/[C@H]3CCn4c(=O)n(-c5ccccc5)c(=O)n4[C@H]3[C@H](O)[C@@H]3O[C@H]23)cc1	none (no result: HCMV inh, HCV inhibitor, LASV entry inh, FMDV inh)
Cc1nc2ccccc2c(N)c1C(=O)/C=C/c1ccccc1	HCMV inh -99, HCV inhibitor 11µM, LASV entry inh 10µM, Marburg entry inh inconclusive, FMDV inh 18µM
O=C(/C=C/c1ccc2c(c1)OCO2)Nc1nc(-c2ccc(F)cc2F)cs1	none (no result: HCMV inh, FMDV inh)
Cc1ccc(C(=O)Nc2ncc(C)s2)s1	LASV entry inh 5µM, Marburg entry inh 2.8µM
